{"source": "PubChem BioAssay AID504848", "about": "(National Center for Advancing Translational Sciences (NCATS), 2011)", "note": "About 1,400 (61%) of roughly 2,300 compounds were called active. Roughly 29% stayed inconclusive and do not appear here. Calls follow the shape of the dose curve; as a rule, active = well fitted inhibition curve with a large enough effect; inconclusive = small, poorly fitted or top-dose-only effect, or effect the other way; inactive = no such curve, though single readings can be large or run the other way. So high a share suggests a set chosen from earlier hits. Some of the results follow. Potency is read from the fitted curve at half-maximal effect."}
{"experiment": "Confirmation screen for delayed death inhibitors of the malarial parasite plastid, 96 hour incubation; also: nearly all actives have a fitted effect of over 60% in size", "conditions": "P. falciparum luciferase growth in erythrocytes; series mostly up to 28.7 µM", "how_it_was_run": "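Erythrocytes infected with luciferase-expressing P. falciparum (2% hematocrit, 0.1% parasitemia final) in RPMI 1640 with 0.5% Albumax, exposed to compounds 96 h at 37 C, 5% CO2. Growth inhibition read as decreased luciferase luminescence.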"}
{"smiles": "C=CCOc1ccc(/C=C\\c2nc(O)c([N+](=O)[O-])c(=O)[nH]2)cc1OC", "Potency": "12.6 µM (active)"}
{"smiles": "Cn1c(=O)c(=O)n(C)c2cc(N3CCCCC3)c(NS(=O)(=O)c3ccc(Br)cc3)cc21", "Potency": "12.6 µM (active)"}
{"smiles": "CCCCN(CCCC)CC(O)c1cc(Cl)cc2c1-c1ccc(Cl)cc1/C2=C/c1ccc(Cl)cc1", "note": "(stereo not drawn)", "Potency": "0.0562 µM (active)"}
{"smiles": "Cc1nn(CCCC(=O)NCc2ccco2)c(=O)c2nn(-c3ccccc3)c(C)c12", "Potency": "11.2 µM (active)"}
{"smiles": "COc1ccc(C)cc1S(=O)(=O)Nc1cccc(-c2ccc(N3CCCCCC3)nn2)c1", "Potency": "10 µM (active)"}
{"smiles": "CCc1nc(Nc2ccncc2)c2oc3ccccc3c2n1", "Potency": "3.98 µM (active)"}
{"smiles": "CCC(CC)COC(=O)C1=C(C)NC(=O)NC1c1ccccc1Br", "note": "(stereo not drawn)", "Potency": "10 µM (active)"}
{"smiles": "Cc1nn(-c2ccccc2)c(N2CCCC2)c1/C=N/NC(=O)c1ccccc1O", "Potency": "3.98 µM (active)"}
{"smiles": "Cc1ccsc1/C=N/NC(=O)c1nnn(-c2nonc2N)c1-c1ccc2c(c1)OCO2", "Potency": "0.891 µM (active)"}
{"smiles": "CCOC(=O)c1c(NC(=S)N2CCCCC2)sc2c1CCN(C(=O)OCC)C2", "Potency": "3.98 µM (active)"}
{"smiles": "O=C(CCCN1C(=O)/C(=C/c2cccs2)SC1=S)Nc1ccc(O)cc1", "Potency": "7.08 µM (active)"}
{"smiles": "COc1ccc(OC)c(NC(=O)c2ccccc2N(C)S(=O)(=O)c2ccc(C)cc2)c1", "Potency": "15.8 µM (active)"}
{"smiles": "CSCCn1c(C(C)(C)C)cc(C(=O)O)c1C", "Potency": "inactive"}
{"smiles": "Cc1ccc(OCC(=O)Nn2cnnc2)c(Br)c1", "Potency": "inactive"}
{"smiles": "O=C(c1ccc(S(=O)(=O)Cc2cc(F)ccc2F)c([N+](=O)[O-])c1)N1CCCC1", "Potency": "7.94 µM (active)"}
{"smiles": "OC1C2(Cc3ccccc3)CN3CCN(C2)CC1(Cc1ccccc1)C3", "note": "(stereo not drawn)", "Potency": "2 µM (active)"}
{"smiles": "O=C1C(=O)c2ccccc2C(O)=C1c1cccc([N+](=O)[O-])c1", "Potency": "10 µM (active)"}
{"smiles": "Cc1cc(Cl)cc(C)c1OCCn1ccnc1", "Potency": "11.2 µM (active)"}
{"smiles": "O=C(c1ccc(Br)o1)N1CCN(c2ccc3nnc(-c4ccccc4)n3n2)CC1", "Potency": "7.94 µM (active)"}
{"smiles": "CSc1ccc(/C=C/C(=O)c2ccc(NC(=O)C(C)C)cc2)cc1", "Potency": "inactive"}
{"smiles": "COC(=O)COc1ccc(S(=O)(=O)NCCC2=CCCCC2)cc1Cl", "Potency": "inactive"}
{"smiles": "CC(C)C[C@H](NC(=O)c1nc[nH]c1C(=O)N(C)Cc1ccccc1)C(=O)OC(C)(C)C", "Potency": "10 µM (active)"}
{"smiles": "Cc1cc(NC(=O)COC(=O)c2c(Cl)cccc2Cl)no1", "Potency": "inactive"}
{"smiles": "C/C=C(\\C)C(=O)NCCN1C2=NC[C@H](C(C)C)N2C[C@H]1Cc1ccc(O)cc1", "Potency": "5.62 µM (active)"}
{"smiles": "O=C(NCc1cccnc1)c1ccc(Cl)c(S(=O)(=O)N2CCOCC2)c1", "Potency": "11.2 µM (active)"}
{"smiles": "COc1ccc2nc3sc(C(=O)NCCN4CCc5ccccc5C4)cc3cc2c1", "Potency": "2.24 µM (active)"}
{"smiles": "CN(C)S(=O)(=O)c1cccc(NC(=S)N/N=C/c2cc(Br)ccc2O)c1", "Potency": "3.98 µM (active)"}
{"smiles": "CC(=O)NC(=S)Nc1ccccc1C(=O)NC1CCCCC1", "Potency": "12.6 µM (active)"}
{"smiles": "CCOC(=O)c1c(NC(=O)c2c(-c3ccccc3)noc2C)sc(C)c1-c1ccccc1", "Potency": "5.01 µM (active)"}
{"smiles": "Cc1cccc(C)c1NC(=O)CCCn1nc(C)c2c(C)n(-c3ccccc3)nc2c1=O", "Potency": "10 µM (active)"}
{"smiles": "O=C1CN(c2nc(-c3cccnc3)nc3scc(-c4ccccc4)c23)CCN1", "Potency": "inactive"}
{"smiles": "Cc1ccc(Nc2cc(C)nc3ccc(C)cc23)cc1", "Potency": "10 µM (active)"}
{"smiles": "CCn1c2ccccc2c2cc(/C=N/n3cn[nH]c3=S)ccc21", "Potency": "6.31 µM (active)"}
{"smiles": "COc1ccc(Cl)cc1C(=O)Nc1ccncc1", "Potency": "12.6 µM (active)"}
{"smiles": "Cc1ccc2c(CN(C)Cc3cccc(F)c3)cc(=O)oc2c1C", "Potency": "12.6 µM (active)"}
{"smiles": "COC(=O)c1c(-c2ccccc2)csc1NC(=O)c1c(-c2ccccc2)noc1C", "Potency": "14.1 µM (active)"}
{"smiles": "COc1ccccc1N1CCN(CCCCN2C(=O)C3CCCCN3C2=O)CC1", "note": "(stereo not drawn)", "Potency": "12.6 µM (active)"}
{"smiles": "Cc1cc(C)cc(NC(=O)C2C3C=CC4(O3)C2C(=O)N(CCCN2CCCC2)C4C(=O)NC2CCCC(C)C2C)c1", "note": "(stereo not drawn)", "Potency": "12.6 µM (active)"}
{"smiles": "Cc1ccccc1C1=NC(C(F)(F)F)(C(F)(F)F)c2c(n(-c3ccc(F)cc3)c(=O)[nH]c2=O)N1", "Potency": "11.2 µM (active)"}
{"smiles": "CCOc1cc(/C=C2\\CN(CC)C/C(=C\\c3ccc(O)c(OCC)c3)C2=O)ccc1O", "Potency": "3.16 µM (active)"}
{"smiles": "O=C(Nc1ccccc1O)c1ccc([N+](=O)[O-])cc1", "Potency": "12.6 µM (active)"}
{"smiles": "CC(=O)/C(C#N)=C1\\NC(=O)C(Cc2ccc(C)c(C)c2)S1", "note": "(stereo not drawn)", "Potency": "11.2 µM (active)"}
{"smiles": "COc1ccccc1Nc1nnc(SCc2cc(=O)n3ccsc3n2)s1", "Potency": "4.47 µM (active)"}
{"smiles": "COc1ccc(NC(=O)CN2CCN(S(=O)(=O)c3ccc(Br)cc3)CC2)c(OC)c1", "Potency": "7.94 µM (active)"}
{"smiles": "COc1ccccc1N1CCN(C(=O)c2noc(C(C)C)c2[N+](=O)[O-])CC1", "Potency": "8.91 µM (active)"}
{"smiles": "CC1=C(C(=O)NC2CC(C)(C)Cc3c2cnn3-c2ccc(C)cc2)OCCO1", "note": "(stereo not drawn)", "Potency": "11.2 µM (active)"}
{"smiles": "CCc1noc(C)c1C(=O)NC1CC(C)(C)Cc2c1cnn2-c1ccccc1", "note": "(stereo not drawn)", "Potency": "12.6 µM (active)"}
{"smiles": "Cc1cccc(C)c1N1CCN(C(=O)c2ccc3c(c2)OCO3)CC1", "Potency": "12.6 µM (active)"}
{"smiles": "OCCNC(=S)Nc1ccc(Cl)c(Cl)c1", "Potency": "2.24 µM (active)"}
{"smiles": "COCCn1c(SCc2csc(-c3ccccc3)n2)nc2ccccc21", "Potency": "12.6 µM (active)"}
{"smiles": "Cc1cccc(CN2C(=O)c3ccccc3S(=O)(=O)c3ccc(C(=O)NCCCN4CCCC4)cc32)c1", "Potency": "1.58 µM (active)"}
{"smiles": "c1ccc2oc(Cc3ccc(Cc4nc5ccccc5o4)cc3)nc2c1", "Potency": "8.91 µM (active)"}
{"smiles": "CC(C)C1C(=O)CC(c2ccccc2)NC1c1ccccc1", "note": "(stereo not drawn)", "Potency": "15.8 µM (active)"}
{"smiles": "c1csc(CNc2ncnc3nc[nH]c23)c1", "Potency": "15.8 µM (active)"}
{"smiles": "COC(=O)c1c(-n2c(C)cc(C=O)c2C)sc2c1CCCC2", "Potency": "12.6 µM (active)"}
{"smiles": "CC(C)(C)C(=O)NNC(=O)c1cc(C(C)(C)C)nn1Cc1ccccc1", "Potency": "14.1 µM (active)"}
{"smiles": "CCN(CCN1CCCC1)C(=O)c1cc(COc2ccccc2SC)on1", "Potency": "12.6 µM (active)"}
{"smiles": "CCOC(=O)c1c(C)nc(C)c(C(=O)OCC)c1-c1ccc(Br)cc1", "Potency": "11.2 µM (active)"}
